Results filed as inconclusive are left out. Where a call stands in place of a potency, no number is given. Calls of active or inactive are those of the source. Unless noted, calls follow the shape of the full dose curve.
What was measured:
[1] = Nuclear factor erythroid 2-related factor 2/antioxidant responsive element (Nrf2/ARE) small molecule agonists: qHTS cell viability counter screen in human keratinocytes (AID 1919968; active = well fitted curve in the direction sought with a large enough effect in the repeat runs; an effect the other way counts as inactive or inconclusive; also: nearly all actives have a fitted effect of over 55% in size; also: potency is read from the fitted curve at half-maximal effect)
In short: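 KeratinoSens HaCaT cells, 1,500/well, preincubated 5 h, then exposed to compounds in DMSO for 23 h at 37 C/5% CO2. Viability read as CellTiter-Fluor fluorescence after 1 h, in the same wells as the ARE-luciferase read.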

[2] = Nuclear factor erythroid 2-related factor 2/antioxidant responsive element (Nrf2/ARE) small molecule agonists: luciferase reporter gene qHTS assay in human keratinocytes (AID 1919969); also: nearly all actives have a fitted effect of over 35% in size; also: potency is read from the fitted curve at half-maximal effect
[3] = target: Gonadotropin-releasing hormone receptor (Homo sapiens) (UniProt P30968); experiment: Human gonadotropin-releasing hormone receptor (GnRHR) small molecule agonists, calcium flux assay in GnRHR-HEK293 cells (AID 1920063); also: nearly all actives have a fitted effect of over 35% in size; also: potency is read from the fitted curve at half-maximal effect
Chain of Gonadotropin-releasing hormone receptor (Homo sapiens) (P30968 whole entry, looked up): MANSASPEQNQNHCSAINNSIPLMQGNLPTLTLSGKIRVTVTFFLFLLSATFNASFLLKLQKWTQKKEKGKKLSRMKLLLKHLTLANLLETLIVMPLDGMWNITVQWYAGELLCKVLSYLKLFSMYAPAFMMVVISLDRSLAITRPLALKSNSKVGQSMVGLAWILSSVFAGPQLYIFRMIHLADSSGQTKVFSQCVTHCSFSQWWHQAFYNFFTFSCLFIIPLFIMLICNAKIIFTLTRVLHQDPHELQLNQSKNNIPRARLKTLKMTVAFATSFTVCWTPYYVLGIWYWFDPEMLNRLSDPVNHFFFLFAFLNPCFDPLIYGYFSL
In short: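 HEK293 cells stably expressing human GnRHR were dye-loaded for 1 h at 37 C. Compound was added in agonist mode and fluorescence (Ex/Em 480/540) recorded kinetically for 3 min. Fifteen concentrations, triplicates.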

[4] = target: KiSS-1 receptor (Homo sapiens) (UniProt Q969F8); experiment: Human kisspeptin (KISS1R) small molecule agonists, calcium flux assay in KISS1R-HEK293 cells (AID 1920064; active = well fitted curve in the direction sought with a large enough effect in the repeat runs; an effect the other way counts as inactive or inconclusive)
Chain of KiSS-1 receptor (Homo sapiens) (Q969F8 whole entry, looked up): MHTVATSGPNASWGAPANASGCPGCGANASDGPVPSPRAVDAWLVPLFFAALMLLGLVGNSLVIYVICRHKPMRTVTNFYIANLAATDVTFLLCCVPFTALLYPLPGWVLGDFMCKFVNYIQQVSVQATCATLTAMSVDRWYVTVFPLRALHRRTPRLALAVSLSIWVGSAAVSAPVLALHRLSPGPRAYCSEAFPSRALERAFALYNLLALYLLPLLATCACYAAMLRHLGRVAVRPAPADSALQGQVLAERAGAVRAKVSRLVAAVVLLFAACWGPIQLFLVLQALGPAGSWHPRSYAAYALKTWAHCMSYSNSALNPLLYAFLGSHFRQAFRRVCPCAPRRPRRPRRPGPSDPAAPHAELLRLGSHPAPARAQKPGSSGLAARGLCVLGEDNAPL
In short: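 HEK293 cells stably expressing human KISS1R were loaded with calcium dye for 1 h at 37 C, then given compound; fluorescence (Ex/Em 480/540) was read kinetically for 3 min. Fifteen concentrations, triplicate.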

[5] = G protein-coupled receptor (GPCR) small molecule agonists, calcium flux assay: HEK293 wild type cell line counter screen (AID 1920065)
In short: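 Wild-type HEK293 cells plated 18 h, loaded with calcium dye 1 h at 37 C, then compounds added in agonist mode (ATP as positive control). Kinetic fluorescence Ex/Em 480/540 recorded 3 min at 1 sec intervals; 15 concentrations, triplicate.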

[6] = p53 small molecule agonists, cell-based qHTS assay with human liver microsomes: qHTS cell viability counter screen (AID 1963579); also: nearly all actives have a fitted effect of over 45% in size
In short: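 In this multiplexed counter screen, the reporter plates were subsequently treated with CellTiter-Glo so that cell viability, reflected by luminescence, could be recorded for p53RE-bla cells dosed 16 h with compounds under microsomal activation (HLM and NADPH).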

[7] = p53 small molecule agonists, cell-based qHTS assay with rat liver microsomes: qHTS cell viability counter screen (AID 1963580); also: nearly all actives have a fitted effect of over 45% in size; also: potency is read from the fitted curve at half-maximal effect
In short: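 p53RE-bla HCT-116 cells were exposed 16 h at 37 C to compounds with rat liver microsomes (0.5 mg/mL) and NADPH (0.5 mg/mL). Viability was measured in the same wells as ATP content by CellTiter-Glo luminescence.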

[8] = p53 small molecule agonists, cell-based qHTS assay: qHTS cell viability counter screen (AID 1963581); also: nearly all actives have a fitted effect of over 45% in size; also: potency is read from the fitted curve at half-maximal effect
In short: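 p53RE-bla HCT-116 cells, compounds added 5 h after plating and incubated 16 h at 37 C. Cytotoxicity measured in the same wells as intracellular ATP by CellTiter-Glo luminescence after 30 min at room temperature.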

[9] = target: 5-hydroxytryptamine receptor 2A (Homo sapiens) (UniProt P28223); experiment: 5-hydroxytryptamine receptor 2A (HTR2A) small molecule antagonists, cell-based qHTS assay (AID 1963586); also: nearly all actives have a fitted effect of over 45% in size; also: potency is read from the fitted curve at half-maximal effect
Chain of 5-hydroxytryptamine receptor 2A (Homo sapiens) (P28223 whole entry, looked up): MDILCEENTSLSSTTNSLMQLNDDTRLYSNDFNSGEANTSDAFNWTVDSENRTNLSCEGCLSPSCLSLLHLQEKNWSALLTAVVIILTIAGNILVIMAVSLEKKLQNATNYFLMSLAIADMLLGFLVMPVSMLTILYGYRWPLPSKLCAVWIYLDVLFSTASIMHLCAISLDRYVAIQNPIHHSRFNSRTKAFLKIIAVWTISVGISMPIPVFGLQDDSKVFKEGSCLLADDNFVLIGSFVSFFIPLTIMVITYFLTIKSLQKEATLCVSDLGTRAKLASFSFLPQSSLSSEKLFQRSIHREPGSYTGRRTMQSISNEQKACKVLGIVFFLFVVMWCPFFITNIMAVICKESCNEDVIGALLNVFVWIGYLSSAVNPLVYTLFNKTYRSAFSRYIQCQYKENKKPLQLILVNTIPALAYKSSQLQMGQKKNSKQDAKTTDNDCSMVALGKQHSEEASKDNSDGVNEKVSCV
In short: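 Antagonist-mode intracellular calcium assay: DOI (4 nM) added after 5 min compound pre-incubation at room temperature to dye-loaded HTR2A-CHO cells. Fluorescence followed for 3 min, sampled every second.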

[10] = target: 5-hydroxytryptamine receptor 2A (Homo sapiens) (UniProt P28223); experiment: 5-hydroxytryptamine receptor 2A (HTR2A) small molecule agonists, cell-based qHTS assay (AID 1963587); also: nearly all actives have a fitted effect of over 30% in size
In short: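 CHO cells stably expressing human HTR2A, plated 18 h, loaded with calcium dye 1 h at 37 C. Agonist mode: compounds added and intracellular calcium fluorescence recorded kinetically for 2 min at 1 sec intervals.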

[11] = target: Muscarinic acetylcholine receptor M1 (Homo sapiens) (UniProt P11229); experiment: Cholinergic receptor muscarinic 1 (CHRM1) small molecule agonists, cell-based qHTS assay (AID 1963589); also: nearly all actives have a fitted effect of over 35% in size; also: potency is read from the fitted curve at half-maximal effect
Chain of Muscarinic acetylcholine receptor M1 (Homo sapiens) (P11229 whole entry, looked up): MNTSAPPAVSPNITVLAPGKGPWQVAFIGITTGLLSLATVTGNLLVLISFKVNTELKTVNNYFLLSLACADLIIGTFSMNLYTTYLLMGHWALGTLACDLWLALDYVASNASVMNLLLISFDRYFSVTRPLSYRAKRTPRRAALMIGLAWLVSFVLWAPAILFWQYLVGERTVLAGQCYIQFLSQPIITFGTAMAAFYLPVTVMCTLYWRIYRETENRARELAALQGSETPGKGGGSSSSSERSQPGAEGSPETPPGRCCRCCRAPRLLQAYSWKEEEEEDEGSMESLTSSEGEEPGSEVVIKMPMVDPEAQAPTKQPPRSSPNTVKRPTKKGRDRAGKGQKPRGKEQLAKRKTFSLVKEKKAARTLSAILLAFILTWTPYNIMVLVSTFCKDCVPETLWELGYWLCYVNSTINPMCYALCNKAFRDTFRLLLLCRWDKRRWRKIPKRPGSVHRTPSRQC
In short: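 CHO cells stably expressing human CHRM1 were loaded with calcium dye for 1 h at 37 C, then compound was added in agonist mode. Intracellular calcium fluorescence was followed kinetically at 1 s intervals. Fifteen concentrations were tested in three independent runs.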

[12] = cAMP Responsive Elements (CRE) small molecule antagonists, cell-based qHTS assay (AID 1963591; active = well fitted inhibition curve with a large enough effect in the signal ratio in the repeat runs, not every such curve was filed as active; the % refers to the signal ratio; also: potency is read from the fitted curve at half-maximal effect)
In short: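 CRE-bla HEK293T cells plated 18 h, then given compound plus NKH477 at 0.25 uM final for 3 h at 37C. Beta-lactamase reporter read with LiveBLAzer B/G FRET substrate after 2 h at room temperature.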

[13] = target: Beta-2 adrenergic receptor (Homo sapiens) (UniProt P07550); experiment: Adrenergic beta2 receptor (ADRB2) small molecule agonists, cell-based qHTS assay (AID 1963593);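 also: CHO cells stably overexpressing human ADRB2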
Chain of Beta-2 adrenergic receptor (Homo sapiens) (P07550 whole entry, looked up): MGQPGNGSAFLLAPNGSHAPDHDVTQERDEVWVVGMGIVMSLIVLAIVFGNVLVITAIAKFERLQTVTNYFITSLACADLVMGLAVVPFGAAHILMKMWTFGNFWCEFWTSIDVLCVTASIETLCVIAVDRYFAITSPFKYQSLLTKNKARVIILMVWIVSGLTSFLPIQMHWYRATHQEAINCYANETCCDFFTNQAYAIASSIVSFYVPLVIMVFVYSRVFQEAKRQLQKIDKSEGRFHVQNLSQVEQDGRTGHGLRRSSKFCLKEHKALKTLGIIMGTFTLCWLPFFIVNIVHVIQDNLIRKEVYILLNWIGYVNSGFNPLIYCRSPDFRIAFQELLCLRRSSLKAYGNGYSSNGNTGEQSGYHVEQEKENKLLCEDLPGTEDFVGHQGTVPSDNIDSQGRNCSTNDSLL
In short: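 CHO cells stably over-expressing ADRB2 were plated overnight at 37C, then dosed with compounds plus a stimulation mix containing 100uM IBMX and 25uM Ro-20-1724 for 0.5hr at room temperature. cAMP was measured by HTRF competition, 1hr.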

[14] = target: D(2) dopamine receptor (Homo sapiens) (UniProt P14416); experiment: Dopamine D2 receptor (DRD2) small molecule agonists, cell-based qHTS assay (AID 1963594); also: nearly all actives have a fitted effect of over 35% in size; also: potency is read from the fitted curve at half-maximal effect
Chain of D(2) dopamine receptor (Homo sapiens) (P14416 whole entry, looked up): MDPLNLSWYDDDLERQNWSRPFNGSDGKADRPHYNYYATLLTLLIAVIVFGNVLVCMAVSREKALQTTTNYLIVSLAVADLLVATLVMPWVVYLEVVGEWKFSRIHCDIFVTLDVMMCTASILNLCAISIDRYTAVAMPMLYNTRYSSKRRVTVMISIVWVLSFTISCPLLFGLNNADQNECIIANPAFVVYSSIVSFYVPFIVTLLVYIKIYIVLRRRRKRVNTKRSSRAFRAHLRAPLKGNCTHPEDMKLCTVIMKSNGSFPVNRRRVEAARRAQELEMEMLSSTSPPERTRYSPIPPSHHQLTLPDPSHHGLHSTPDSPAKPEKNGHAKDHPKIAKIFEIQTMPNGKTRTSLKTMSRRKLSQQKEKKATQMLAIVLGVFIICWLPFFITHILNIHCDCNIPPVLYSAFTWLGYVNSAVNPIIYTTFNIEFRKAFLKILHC
In short: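 HEK293 cells stably expressing human DRD2, pre-treated with PDE inhibitor Ro20-1724 (0.1 mM final) and compound 10 min at room temperature, then stimulated with NKH477 (200nM […]) for 30 min. cAMP read by HTRF (665/620 nm).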

[15] = target: D(2) dopamine receptor (Homo sapiens) (UniProt P14416); experiment: Dopamine D2 receptor (DRD2) small molecule antagonists, cell-based qHTS assay (AID 1963595; active = well fitted inhibition curve with a large enough effect in the signal ratio in the repeat runs, with a control signal flat; the % refers to the signal ratio)
In short: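 HEK293 cells stably expressing DRD2 were preincubated with 0.1 mM Ro20-1724, then with compound for 10 min at room temperature. Cells were stimulated with 200 nM NKH477 plus 12 nM quinpirole for 30 min, and cAMP was read by HTRF.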

[16] = target: Muscarinic acetylcholine receptor M1 (Homo sapiens) (UniProt P11229); experiment: Cholinergic receptor muscarinic 1 (CHRM1) small molecule antagonists, cell-based qHTS assay (AID 1963588); also: nearly all actives have a fitted effect of over 40% in size
In short: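 CHRM1-CHO calcium-flux assay, antagonist mode. Cells were seeded 18 h, dye-loaded 1 h at 37 C and given compound for 5 min at RT, then acetylcholine was added at 50nM. FDSS fluorescence was read 3 min; 15 concentrations, three runs.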

[17] = cAMP Responsive Elements (CRE) small molecule agonists, cell-based qHTS assay (AID 1963590)
In short: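 CRE-bla HEK 293T cells, 2,000/well in DMEM with 10% dialyzed FBS and 25 mM HEPES, pre-incubated 18 h at 37 C, then exposed to compound 3 h at 37 C. Beta-lactamase reporter read with LiveBLAzer B/G FRET substrate after 2 h at room temperature.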

[18] = target: Beta-2 adrenergic receptor (Homo sapiens) (UniProt P07550); experiment: Adrenergic beta2 receptor (ADRB2) small molecule antagonists, cell-based qHTS assay (AID 1963592); also: series mostly up to about 92 µM; nearly all actives have a fitted effect of over 50% in size
In short: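 Cells (CHO, stable ADRB2 overexpression) incubated 18-20hr at 37C; compounds added from DMSO; agonist mix (1nM isoproterenol, 100uM IBMX, 25uM Ro-20-1724) added; 0.5hr RT; d2-cAMP and anti-cAMP-cryptate added; 1hr RT; 665/615 nm read.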

SMILES	Potency [1]	Potency [2]	Potency [3]	Potency [4]	Potency [5]	Potency [6]	Potency [7]	Potency [8]	Potency [9]	Potency [10]	Potency [11]	Potency [12]	Potency [13]	Potency [14]	Potency [15]	Potency [16]	Potency [17]	Potency [18]
CC(C)(C)N(NC(=O)c1ccc(Cl)cc1)C(=O)c1ccccc1	inactive	inactive	inactive	inactive	inactive	inactive	inactive	inactive	inactive	inactive	inactive	inactive	inactive	inactive	inactive			
CCOP(=S)(S)OCC	inactive	64.4 µM (active)	inactive	inactive	inactive	inactive	inactive	inactive	inactive			inactive	inactive	inactive	inactive	inactive	inactive	inactive
Cc1ccc(C)c2ccccc12	inactive	inactive	inactive	inactive	inactive	inactive	inactive	inactive	inactive	inactive		inactive	inactive	inactive		inactive	inactive	inactive
COc1c2c(cc3c1OCO3)CCN(C)C2	inactive	inactive	inactive	inactive	inactive	inactive	inactive	inactive	16.3 µM (active)		inactive	inactive	inactive	6.68 µM (active)	inactive		inactive	inactive
N#Cc1c2ccccc2cc2ccccc12	inactive	inactive	inactive	inactive	inactive	inactive	inactive	inactive	inactive	inactive	inactive			inactive		inactive		inactive
CCCCN(CCCC)C(=S)[S-].CCCCN(CCCC)C(=S)[S-].[Zn+2]	6.11 µM (active)	1.93 µM (active)	17.4 µM (active)	inactive	inactive	inactive	3.63 µM (active)	25.7 µM (active)	inactive	inactive	19.5 µM (active)	21.7 µM (active)		inactive	inactive			inactive
O=c1[nH]c2ccccc2o1	inactive	inactive	inactive	inactive	inactive	inactive	inactive	inactive	inactive	inactive		inactive		inactive	inactive	inactive		inactive
O=C1CN=C(c2ccccc2)c2cc([N+](=O)[O-])ccc2N1	inactive	inactive	inactive	inactive	inactive	inactive	inactive	inactive				inactive		inactive	inactive		inactive	
CC1C(=O)C[C@]2(C(C)C)C[C@H]12 (stereo not given in full)	inactive	inactive	inactive	inactive	inactive	inactive	inactive		inactive	inactive	inactive			inactive	inactive	inactive	inactive	inactive
Oc1c(Cl)cccc1Cl	inactive	inactive	inactive	inactive	inactive	inactive		inactive	inactive	inactive	inactive	inactive	inactive		inactive	inactive	inactive	inactive

From PubChem BioAssay (Tox21)
